Potency data for 23 compounds are collected here from PubChem BioAssay (NCATS).

What all share (assay): qHTS profiling for inhibitors of Plasmodium falciparum proliferation (AID 504749); note: nearly all actives have a fitted effect of over 60% in size
Holding throughout (details): P. falciparum in erythrocytes, SYBR Green DNA, 72 h; series mostly up to 28.7 µM
For orientation: In qHTS, concentration-response curves come from the screen itself.

The subject of experiment [1] is DIV30. In short, it runs like this:
(§1)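 Readout was DNA-dye fluorescence from lysed cultures, ex 485/em 535 nm. Parasitized red cells had grown 72 h with compound; data scaled between 0.29 uM artemisinin and DMSO wells and corrected using vehicle-only plates.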

For experiment [2], the system named is Dd2. In a few lines:
as §1

Experiment [3] deals with ECU. In a few lines: as §1
The test system of experiment [4] is FAB9. In a few lines:
as §1

Experiment [5] concerns GB4. In short, it runs like this:
as §1

Experiment [6] deals with HB3. In short, it runs like this: as §1
In experiment [7] the test system is ICS. In a few lines:
as §1

Experiment [8] concerns JCK. In short, it runs like this:
as §1

Experiment [9] relates to N140. In a few lines:
as §1

The subject of experiment [10] is P93_24. In a few lines:
as §1

Structures are written as SMILES. Inconclusive results are not listed. Active and inactive are the calls of the source. Calls come from the whole dose curve; as a rule, active = well fitted inhibition curve with a large enough effect; inconclusive = small, poorly fitted or top-dose-only effect; inactive = flat fitted curve, though single readings scatter.
Potency is the fitted concentration of half-maximal effect.

In the case of `Clc1ccccc1Cl`, the Potency entry in experiment [1], in [2], in experiment [3], in experiment [4], in experiment [5] and in experiment [6] was “inactive” each time. For the same compound, the Potency entry in [7], in experiment [8], in experiment [9] and in experiment [10] was “inactive” in each case.
Regarding `Oc1cccc[c]1[Hg][Cl]`, the Potency in experiment [1] was 9.53 µM (active); in [2], 2.51 µM (active); in experiment [3], 3.55 µM (active); in [4], 10 µM (active); in [5], 4.26 µM (active); in experiment [6], 10 µM (active). Further, the Potency in experiment [7] was 5.01 µM (active); in [8], 12.6 µM (active); in [9] it was 5.01 µM (active); in [10], 6.31 µM (active).
Take `CCON=O`: the Potency result in experiment [1], in [2], in experiment [3], in [4], in [5] and in experiment [6] was “inactive” throughout. The Potency entry in experiment [7], in [8], in experiment [9] and in [10] was “inactive” throughout.
With `CCOC(=O)c1ccccc1C(=O)OCC`, the Potency entry in experiment [1], in [2], in experiment [3], in [4], in experiment [5] and in experiment [6] was “inactive” in each case. For the same compound, the Potency result in [7], in experiment [8], in experiment [9] and in [10] was “inactive” in each case.
For `FC(F)OC(F)(F)C(F)Cl` (stereo not given), the Potency result in [1], in experiment [2], in experiment [3], in [4], in experiment [5] and in experiment [6] was “inactive” in each case. Also, the Potency entry in experiment [7], in experiment [8], in experiment [9] and in [10] was “inactive” each time.
On to `O=C(NCNC(=O)NC1C(=O)NC(=O)N1CO)NC1C(=O)NC(=O)N1CO` (stereo not given), for which the Potency entry in experiment [1], in experiment [2], in [3], in experiment [4], in experiment [5] and in experiment [6] was “inactive” each time. Also, the Potency entry in experiment [7], in [8], in [9] and in [10] was “inactive” in each case.
For the compound `COc1ccc2c3c1O[C@H]1C(=O)CC[C@H]4[C@@H](C2)N(C)CC[C@]314`, the Potency entry in [1], in experiment [2], in experiment [3], in experiment [4], in [5] and in experiment [6] was “inactive” in each case. The Potency result in experiment [7], in experiment [8], in [9] and in experiment [10] was “inactive” throughout.
With `NCC(O)c1cccc(O)c1` (stereo not given), the Potency result in experiment [1], in experiment [2], in experiment [3], in experiment [4], in [5] and in experiment [6] was “inactive” throughout. In addition, the Potency result in experiment [7], in [8], in experiment [9] and in experiment [10] was “inactive” throughout.
On to `CCC(N)Cc1c[nH]c2ccccc12` (stereo not given), for which the Potency result in [1], in experiment [2], in experiment [3], in experiment [4], in [5] and in [6] was “inactive” each time. The Potency result in experiment [7], in experiment [8], in experiment [9] and in [10] was “inactive” each time.
On to `O[C@H]1[C@H]2[C@H](O)CCCN2C[C@H]1O`, for which the Potency entry in experiment [1], in experiment [2], in experiment [3], in [4], in [5] and in experiment [6] was “inactive” each time. Moreover, the Potency result in experiment [7], in [8], in experiment [9] and in experiment [10] was “inactive” each time.
Consider `O=C1CCO1`, for which the Potency entry in [1], in experiment [2], in experiment [3], in experiment [4], in [5] and in experiment [6] was “inactive” in each case. Further, the Potency entry in experiment [7], in [8], in [9] and in experiment [10] was “inactive” in each case.
Turning to `COC([CH2][Hg])CNC(=O)c1ccccc1OCC(=O)O` (stereo not given), the Potency entry in [1], in [2], in experiment [3], in [4], in experiment [5] and in [6] was “inactive” each time. Besides, the Potency entry in experiment [7], in experiment [8], in [9] and in experiment [10] was “inactive” each time.
`CCC1(c2ccccc2)C(=O)NC(=O)N(C(=O)c2ccccc2)C1=O` (stereo not given): the Potency result in experiment [1], in experiment [2], in experiment [3], in experiment [4], in experiment [5] and in [6] was “inactive” throughout. In addition, the Potency result in experiment [7], in experiment [8], in [9] and in experiment [10] was “inactive” throughout.
For `CN1c2ccccc2C(NCCCCCCC(=O)O)c2ccc(Cl)cc2S1(=O)=O` (stereo not given), the Potency entry in [1], in [2], in [3], in experiment [4], in [5] and in [6] was “inactive” throughout. Further, the Potency entry in [7], in experiment [8], in experiment [9] and in experiment [10] was “inactive” throughout.
For `CCCCNCC(O)c1ccc(O)cc1` (stereo not given), the Potency entry in [1], in experiment [2], in [3], in experiment [4], in [5] and in [6] was “inactive” in each case. The Potency entry in experiment [7], in experiment [9] and in [10] was “inactive” each time. Besides, the Potency in [8] is 1.12 µM (active).
With `C[C@]12CCC(=O)C[C@@H]1CC[C@@H]1[C@@H]2CC[C@]2(C)[C@@H](O)CC[C@@H]12`, the Potency entry in experiment [1], in experiment [2], in experiment [3], in experiment [4], in experiment [5] and in experiment [6] was “inactive” in each case. Besides, the Potency entry in experiment [7], in experiment [8], in experiment [9] and in experiment [10] was “inactive” throughout.
As for `O=C1CC[C@@]2(O)C3Cc4ccc(O)c5c4C2(CCN3CC2CC2)[C@H]1O5` (stereo not given in full), the Potency result in experiment [1], in experiment [2], in experiment [3], in experiment [4], in [5] and in experiment [6] was “inactive” throughout. Moreover, the Potency result in experiment [7], in [8], in experiment [9] and in experiment [10] was “inactive” in each case.
On to `ClC(Cl)(Cl)Cl`, for which the Potency result in [1], in experiment [2], in [3], in [4], in experiment [5] and in [6] was “inactive” throughout. Further, the Potency result in experiment [7], in experiment [8], in [9] and in [10] was “inactive” in each case.
On to `ClC=C(Cl)Cl`, for which the Potency result in experiment [1], in experiment [2], in [3], in [4], in [5] and in [6] was “inactive” throughout. For the same compound, the Potency result in experiment [7], in experiment [8], in experiment [9] and in experiment [10] was “inactive” in each case.
As for `CN1C2CCC1CC(OC(c1ccccc1)c1ccc(Cl)cc1)C2` (stereo not given), the Potency is 7.57 µM (active) in experiment [1]; 10 µM (active) in experiment [2]; 6.31 µM (active) in experiment [3]; 11.2 µM (active) in [4]; 6.01 µM (active) in experiment [5]; 12.6 µM (active) in experiment [6]. Besides, the Potency in experiment [7] was 3.55 µM (active); in [8], 12.6 µM (active); in experiment [9], 11.2 µM (active); in experiment [10], 8.91 µM (active).
Take `CC(C)CCON=O`: the Potency entry in experiment [1], in experiment [2], in [3], in [4], in [5] and in experiment [6] was “inactive” each time. For the same compound, the Potency entry in experiment [7], in experiment [8], in [9] and in experiment [10] was “inactive” each time.
Take `N#CC1(N2CCCCC2)CCCCC1`: the Potency result in experiment [1], in experiment [2], in experiment [3], in experiment [4], in [5] and in [6] was “inactive” throughout. Also, the Potency result in experiment [7], in [8], in experiment [9] and in experiment [10] was “inactive” each time.
With `CC(C)(O)C1C2OC(=O)C1C1(O)CC3OC34C(=O)OC2C14C` (stereo not given), the Potency result in [1], in [2], in experiment [3], in [4], in experiment [5] and in [6] was “inactive” throughout. Besides, the Potency result in [7], in [8], in experiment [9] and in experiment [10] was “inactive” each time.
